# Results reported in PubChem BioAssay (EPA / NIEHS).
# Results filed as inconclusive are left out. The source made the active and inactive calls. Rule for the calls: active = hit-call score of the fitted dose curve at least 0.9, where 1 is the maximum; inconclusive = response in the unintended direction; inactive = score below 0.9.
# Test: ACEA_ER_80hr: ACEA Biosciences xCELLigence Real-Time Cell Analysis on Estrogen Receptor Agonism for Proliferation (AID 2282667)
# Settings: T47D proliferation, impedance (xCELLigence), 80 h
# How it was run: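 T47D human breast cells were seeded on electrode plates, monitored overnight, then exposed continuously to compounds in eight-point 1:4 dilutions from 100 uM (max 0.5% DMSO). Impedance-based growth was read at 80 h, fitted upward relative to DMSO.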
SMILES,outcome,AC50
BrCCBr,inactive,–
COc1cc(OC)nc(NC(=O)NS(=O)(=O)c2ncccc2C(=O)N(C)C)n1,inactive,–
N#CCCO,inactive,–
CCCCOCCOC(C)=O,inactive,–
O=C(NCO)NCO,inactive,–
CCOC(=O)CP(=O)(OCC)OCC,inactive,–
C[C@]12CC[C@H](O)CC1=CC[C@@H]1[C@@H]2CC[C@]2(C)C(=O)CC[C@@H]12,–,983 nM (active)
CC(C)=C[C@@H]1[C@@H](C(=O)OCc2coc(Cc3ccccc3)c2)C1(C)C,inactive,–
C1CCC(NC2CCCCC2)CC1,inactive,–
O=Cc1cccc(Oc2ccccc2)c1,inactive,–
ClCCBr,inactive,–
O=CC=O,inactive,–
NN=C(N)N,inactive,–
O=C(OC1CCCCC1)c1ccccc1C(=O)OC1CCCCC1,inactive,–
CC(C)OC(=S)S,inactive,–
COP(=S)(OC)Oc1cc(Cl)c(Br)cc1Cl,inactive,–
N#CN=C(N)N,inactive,–
CC(C)(c1ccc(OCC2CO2)cc1)c1ccc(OCC2CO2)cc1 (stereo not drawn),inactive,–
COP(=S)(OC)Oc1ccc(Sc2ccc(OP(=S)(OC)OC)cc2)cc1,–,23.3 nM (active)
O=C(c1ccccc1)C(Cl)Cl,inactive,–
CCOP(=O)(CN(CCO)CCO)OCC,inactive,–
CC(C)OC(=O)Nc1ccccc1,inactive,–
O=[N+]([O-])c1ccc2c3c(cccc13)CC2,inactive,–
CC(C)c1ccc(CO)cc1,inactive,–
COP(=S)(OC)Oc1cc(Cl)c(Cl)cc1Cl,inactive,–
[O-][Cl+2]([O-])O,inactive,–
CNC(=O)O/N=C/C(C)(C)S(C)=O (stereo not drawn),inactive,–
COP(=S)(OC)Oc1c(Cl)cc(C)cc1Cl,inactive,–
